Test [1] deals with Cytochrome P450 2D6 (Homo sapiens) (UniProt P10635). Description: Cytochrome P450 family 2 subfamily D member 6 (CYP2D6) small molecule antagonists: luciferase biochemical (cell-free) qHTS assay (AID 1645840; active means well fitted curve in the direction sought with a large enough effect in the repeat runs; an effect the other way counts as inactive or inconclusive; further: nearly all actives have a fitted effect of over 55% in size; further: potency means the concentration at half of the fitted maximal effect). An outline of the steps:
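P450-Glo luminescent screen: recombinant CYP2D6 enzyme–proluciferin substrate mix preincubated with compound 10 min at room temperature, then NADPH regeneration added for 1 h at room temperature. Detection reagent added for 20 min; luciferin light read as relative luminescence units.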
Background: qHTS replaces the single test concentration by a dilution series.

For test [2], the target named is Cytochrome P450 2C9 (Homo sapiens) (UniProt P11712). Description: Cytochrome P450 family 2 subfamily C member 9 (CYP2C9) small molecule antagonists: luciferase biochemical (cell-free) qHTS assay (AID 1645842; active means well fitted curve in the direction sought with a large enough effect in the repeat runs; an effect the other way counts as inactive or inconclusive; further: nearly all actives have a fitted effect of over 55% in size; further: potency means the concentration at half of the fitted maximal effect). An outline of the steps:
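Luminescence, after 20 min with luciferin detection reagent, reflected CYP2C9 turnover during a 1 h NADPH-driven reaction at 37C. Enzyme-substrate mix contained 0.4% bovine serum albumin and was preincubated with compound 10 min at room temperature.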

Test [3] can be described thus: Primary qHTS for inhibitors of nuclear receptor binding SET domain protein 2 (NSD2) in an isogenic RCH-ACV NSD2 p.E1099K mutant (9B) (AID 1645876). Further: nearly all actives have a fitted effect of over 70% in size. Further: potency means the concentration at half of the fitted maximal effect.
Test [4] is described as follows: Primary qHTS for inhibitors of nuclear receptor binding SET domain protein 2 (NSD2) in an RCH-ACV wild type WT cells (2C) (AID 1645877). Further: nearly all actives have a fitted effect of over 70% in size. Further: potency means the concentration at half of the fitted maximal effect.
The next test concerns the target Papain (Carica papaya) (UniProt P00784). Description: Primary qHTS assay for inhibitors of the protease papain (AID 1645873).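 Further: papain turnover of Z-FR-AMC read as the AMC fluorescence gain over 10 min; series mostly up to about 50 µM.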
Test [5] concerns the target N-terminal Xaa-Pro-Lys N-methyltransferase 1 (Homo sapiens) (UniProt Q9BV86). Briefly: Confirmatory qHTS for Inhibitors of N-terminal methyltransferase 1 (NTMT1): MTaseGlo Assay (AID 1645874). Further: nearly all actives have a fitted effect of over 65% in size. Further: potency means the concentration at half of the fitted maximal effect. An outline of the steps:
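qHTS format: NTMT1 125 nM, SAM 100 uM, peptide SPKRIA 1 uM final; 15 min compound preincubation, 30 min reaction at room temperature. MTase-Glo luminescence.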

Test [6] has as its target Rap guanine nucleotide exchange factor 3 (Homo sapiens) (UniProt O95398). Briefly: Confirmatory qHTS for antagonist of cAMP-regulated guanine nucleotide exchange factor 3 (EPAC1) (AID 1645880). Further: nearly all actives have a fitted effect of over 55% in size. An outline of the steps: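 Nucleotide exchange uses 100 nM EPAC1, 250 nM RAP1B-BODIPY-GDP and 50 uM GDP, with compounds in a concentration-titration series. After 5 min at room temperature, fluorescence (480 nm ex/540 nm em) is read every 5 min for 30 min. Data are normalized to control ATA and DMSO.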

The target of test [7] is Rap guanine nucleotide exchange factor 4 (Homo sapiens) (UniProt Q8WZA2). Description: Confirmatory qHTS for antagonist of cAMP-regulated guanine nucleotide exchange factor 4 (EPAC2) (AID 1645885). Further: nearly all actives have a fitted effect of over 25% in size.
Sequence of Rap guanine nucleotide exchange factor 4 (Homo sapiens) (Q8WZA2 whole entry, looked up): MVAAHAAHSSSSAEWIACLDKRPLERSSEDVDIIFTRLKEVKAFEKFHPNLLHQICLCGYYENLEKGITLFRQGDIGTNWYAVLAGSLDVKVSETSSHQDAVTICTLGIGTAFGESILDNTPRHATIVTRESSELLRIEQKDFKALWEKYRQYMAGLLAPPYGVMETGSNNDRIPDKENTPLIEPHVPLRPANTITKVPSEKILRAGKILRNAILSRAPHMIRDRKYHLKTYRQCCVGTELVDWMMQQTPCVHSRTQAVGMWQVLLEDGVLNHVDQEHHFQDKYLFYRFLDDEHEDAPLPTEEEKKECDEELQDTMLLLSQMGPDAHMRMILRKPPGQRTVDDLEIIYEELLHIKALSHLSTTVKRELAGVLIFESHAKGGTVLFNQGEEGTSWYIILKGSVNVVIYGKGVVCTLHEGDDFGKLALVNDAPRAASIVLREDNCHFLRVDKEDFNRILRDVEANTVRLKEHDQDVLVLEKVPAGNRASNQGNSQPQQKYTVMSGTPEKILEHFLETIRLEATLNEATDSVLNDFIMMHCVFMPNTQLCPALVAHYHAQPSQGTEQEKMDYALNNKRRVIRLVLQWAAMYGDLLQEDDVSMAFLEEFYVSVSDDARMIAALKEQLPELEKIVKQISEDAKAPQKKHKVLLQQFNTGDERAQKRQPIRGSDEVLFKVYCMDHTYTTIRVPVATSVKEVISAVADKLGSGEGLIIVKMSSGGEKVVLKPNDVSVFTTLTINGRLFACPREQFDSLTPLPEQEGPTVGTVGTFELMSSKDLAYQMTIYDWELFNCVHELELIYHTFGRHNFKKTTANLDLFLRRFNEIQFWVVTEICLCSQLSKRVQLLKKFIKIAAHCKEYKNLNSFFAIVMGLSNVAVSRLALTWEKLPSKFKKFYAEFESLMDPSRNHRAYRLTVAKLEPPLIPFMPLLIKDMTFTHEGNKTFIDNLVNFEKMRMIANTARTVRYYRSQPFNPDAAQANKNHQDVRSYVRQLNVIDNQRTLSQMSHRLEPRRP

“And” between values parts separate entries of the source, which are not always exact repeats. Equal values may be shown once. Results filed as inconclusive are left out. The source holds several records for some structures; these can differ, active in one and inactive in another. The source made the active and inactive calls. Unless noted, the call rests on the fitted dose curve; in most records, active means well fitted curve in the direction sought with a large enough effect; inconclusive means small, poorly fitted or top-dose-only effect, or another doubt; inactive means no such curve, though single readings can be large; an effect the other way counts as inactive or inconclusive.

Sequence of Papain (Carica papaya) (P00784 whole entry, looked up): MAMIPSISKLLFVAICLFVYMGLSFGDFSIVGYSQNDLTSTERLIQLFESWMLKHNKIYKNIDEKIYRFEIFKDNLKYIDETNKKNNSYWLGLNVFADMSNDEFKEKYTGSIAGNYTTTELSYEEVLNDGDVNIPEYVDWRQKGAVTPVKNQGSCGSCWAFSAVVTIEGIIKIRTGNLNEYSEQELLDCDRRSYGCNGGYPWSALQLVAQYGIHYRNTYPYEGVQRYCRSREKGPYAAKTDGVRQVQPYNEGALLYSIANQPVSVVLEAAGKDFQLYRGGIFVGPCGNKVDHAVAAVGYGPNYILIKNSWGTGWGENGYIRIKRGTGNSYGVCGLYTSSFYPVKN
Sequence of Cytochrome P450 2C9 (Homo sapiens) (P11712 whole entry, looked up): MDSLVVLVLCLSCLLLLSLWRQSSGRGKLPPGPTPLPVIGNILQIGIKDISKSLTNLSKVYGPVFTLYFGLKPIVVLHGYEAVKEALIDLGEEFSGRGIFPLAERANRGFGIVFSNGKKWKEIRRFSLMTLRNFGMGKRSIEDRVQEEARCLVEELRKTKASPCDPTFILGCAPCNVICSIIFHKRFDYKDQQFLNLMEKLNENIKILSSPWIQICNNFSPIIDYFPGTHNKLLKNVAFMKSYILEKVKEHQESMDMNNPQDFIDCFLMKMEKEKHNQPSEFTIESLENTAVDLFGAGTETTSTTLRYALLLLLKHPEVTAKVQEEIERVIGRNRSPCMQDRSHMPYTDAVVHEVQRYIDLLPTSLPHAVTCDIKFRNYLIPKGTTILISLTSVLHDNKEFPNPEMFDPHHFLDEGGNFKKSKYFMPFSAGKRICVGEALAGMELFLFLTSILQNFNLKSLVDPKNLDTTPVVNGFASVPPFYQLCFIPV
Sequence of Cytochrome P450 2D6 (Homo sapiens) (P10635 whole entry, looked up): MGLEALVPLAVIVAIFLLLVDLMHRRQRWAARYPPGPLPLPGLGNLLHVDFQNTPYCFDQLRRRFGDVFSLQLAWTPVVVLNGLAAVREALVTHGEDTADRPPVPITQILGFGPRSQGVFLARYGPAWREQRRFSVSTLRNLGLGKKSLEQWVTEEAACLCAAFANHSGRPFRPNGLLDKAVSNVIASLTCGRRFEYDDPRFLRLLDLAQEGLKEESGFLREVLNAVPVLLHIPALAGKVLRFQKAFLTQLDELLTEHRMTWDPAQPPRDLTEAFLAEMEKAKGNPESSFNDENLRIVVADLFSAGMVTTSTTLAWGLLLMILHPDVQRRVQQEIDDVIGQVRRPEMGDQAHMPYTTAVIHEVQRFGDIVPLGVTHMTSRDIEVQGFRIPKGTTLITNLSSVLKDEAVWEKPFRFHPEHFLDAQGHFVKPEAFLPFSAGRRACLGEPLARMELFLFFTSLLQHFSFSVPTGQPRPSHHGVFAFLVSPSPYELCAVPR
Sequence of N-terminal Xaa-Pro-Lys N-methyltransferase 1 (Homo sapiens) (Q9BV86 whole entry, looked up): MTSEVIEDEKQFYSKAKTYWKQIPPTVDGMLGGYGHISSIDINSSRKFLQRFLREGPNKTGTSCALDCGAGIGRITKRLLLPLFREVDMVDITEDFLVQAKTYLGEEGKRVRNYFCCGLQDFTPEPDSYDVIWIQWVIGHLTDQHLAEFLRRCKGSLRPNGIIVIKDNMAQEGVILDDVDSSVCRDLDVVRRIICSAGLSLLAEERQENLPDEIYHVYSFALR
Sequence of Rap guanine nucleotide exchange factor 3 (Homo sapiens) (O95398 whole entry, looked up): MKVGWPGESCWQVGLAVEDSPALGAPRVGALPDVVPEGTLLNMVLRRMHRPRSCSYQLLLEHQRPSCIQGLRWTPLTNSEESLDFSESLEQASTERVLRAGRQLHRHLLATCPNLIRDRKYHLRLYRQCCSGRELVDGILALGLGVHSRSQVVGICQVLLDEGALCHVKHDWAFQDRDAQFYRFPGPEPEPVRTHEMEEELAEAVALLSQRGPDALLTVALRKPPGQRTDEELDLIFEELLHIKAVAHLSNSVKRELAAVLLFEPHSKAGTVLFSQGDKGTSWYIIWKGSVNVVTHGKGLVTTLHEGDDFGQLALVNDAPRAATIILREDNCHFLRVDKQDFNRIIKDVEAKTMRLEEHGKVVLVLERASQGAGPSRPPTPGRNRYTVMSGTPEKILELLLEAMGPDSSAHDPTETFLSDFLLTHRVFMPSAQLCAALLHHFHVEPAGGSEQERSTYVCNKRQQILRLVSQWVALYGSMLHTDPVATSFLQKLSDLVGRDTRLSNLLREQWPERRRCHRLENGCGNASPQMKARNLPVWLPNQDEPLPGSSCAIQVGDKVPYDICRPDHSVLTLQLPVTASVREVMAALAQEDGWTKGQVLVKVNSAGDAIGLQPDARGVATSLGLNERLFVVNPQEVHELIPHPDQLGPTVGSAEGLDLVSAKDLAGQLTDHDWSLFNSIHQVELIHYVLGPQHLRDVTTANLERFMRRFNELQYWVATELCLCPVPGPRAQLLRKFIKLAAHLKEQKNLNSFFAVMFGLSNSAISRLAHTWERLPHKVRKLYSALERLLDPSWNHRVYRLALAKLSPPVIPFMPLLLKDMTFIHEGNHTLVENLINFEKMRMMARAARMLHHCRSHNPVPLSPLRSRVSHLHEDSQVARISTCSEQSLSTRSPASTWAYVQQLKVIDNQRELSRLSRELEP

Regarding `CC(O)C(=O)O` (configuration not stated), the Potency in test [1] is 12.3 µM (active). Also, the Potency entry in test [2], in test [3] and in test [4] was “inactive” each time.

With `COc1cccc(OC)c1C(=O)N[C@@H]1C(=O)N2[C@@H]1SC(C)(C)[C@@H]2C(=O)O`, the Potency entry in test [1], in test [2], in test [3] and in test [4] was “inactive” in each case.

Regarding `CC(C)=CCC1C(=O)N(c2ccccc2)N(c2ccccc2)C1=O`, the Potency result in test [1] and in test [2] was “inactive” in each case. Further, the results for the Potency in test [3] and in test [4] were 16.8 µM (active) and 15 µM (active), respectively.

For `CC(C)n1nc(-c2cc3cc(O)ccc3[nH]2)c2c(N)ncnc21`, the Potency in test [1] was 13.5 µM (active); in test [2], 1.95 µM (active) and 1.51 µM (active); in test [3], 29.9 nM (active) and 3.32 µM (active); in test [4] it was 47.3 nM (active) and 3.32 µM (active).

Regarding `COc1ccc(CCN2CCC(Nc3nc4ccccc4n3Cc3ccc(F)cc3)CC2)cc1`, the Potency in test [1] was 6.17 µM (active); in test [3] it was 7.5 µM (active); in test [4] it was 5.31 µM (active). Moreover, in test [2], the Potency result is “inactive”.

In the case of `N[C@H](CO)C(=O)O`, the Potency result (in test [1]; in test [2]; with Papain (Carica papaya)) was “inactive” throughout.

For `Cc1cccc(C)c1NC(=O)CN1CCN(CCCC(c2ccc(F)cc2)c2ccc(F)cc2)CC1`, the Potency in test [1] was 2.75 µM (active); in test [2], 19.5 µM (active); in test [3], 23.7 µM (active); in test [4] it was 11.9 µM (active).

As for `CN(C(=O)CN(CCO)CC(=O)N(C)C(C)(C)Cc1ccccc1)C(C)(C)Cc1ccccc1`, the Potency was 1.38 µM (active) in test [1], 15.5 µM (active) in test [2], 5.31 µM (active) in test [3] and 5.31 µM (active) in test [4].

On to `COc1ccc(C2C(=O)c3ccccc3C2=O)cc1`, for which the Potency entry in test [1], in test [2], in test [3] and in test [4] was “inactive” each time.

As for `C[C@H]1[C@H](NC(=O)/C(=N/OC(C)(C)C(=O)O)c2csc(N)n2)C(=O)N1S(=O)(=O)O` (stereo in doubt), the Potency result in test [1], in test [2], in test [3] and in test [4] was “inactive” throughout.

In the case of `CN1[C@@H]2CC[C@H]1CC(OC(=O)c1c[nH]c3ccccc13)C2` (some centres not stated), the Potency in test [1] is 12.3 µM (active). The Potency entry in test [2], in test [3] and in test [4] was “inactive” in each case.

For `C[C@]12CC[C@@H]3c4ccc(O)cc4CC[C@H]3[C@@H]1CC[C@@H]2O`, the Potency entry (in test [1]; in test [2]; in the test with Papain (Carica papaya)) was “inactive” in each case. The Potency in test [3] was 16.6 µM (active); in test [4], 7.42 µM (active).

Consider `CN(C)CC/C=C1/c2ccccc2COc2ccc(CC(=O)O)cc21`, for which the Potency result in test [1], in test [2], in test [3] and in test [4] was “inactive” in each case.

Turning to `C#C[C@]1(O)CC[C@H]2[C@@H]3CCc4cc(OC5CCCC5)ccc4[C@H]3CC[C@@]21C`, the Potency result in test [1] and in test [3] was “inactive” throughout. Also, the Potency in test [2] is 8.71 µM (active).

With `CC1(C)O[C@@H]2C[C@H]3[C@@H]4CCC5=CC(=O)CC[C@]5(C)[C@@]4(F)[C@@H](O)C[C@]3(C)[C@]2(C(=O)CCl)O1`, the Potency result in test [1], in test [3] and in test [4] was “inactive” each time. In test [2], the Potency was 8.71 µM (active).

For `CNCCC=C1c2ccccc2CCc2ccccc21`, the Potency is 4.77 µM (active) in test [1], 23.1 µM (active) in test [3] and 20.6 µM (active) in test [4]. The Potency entry (in test [2]; with Papain (Carica papaya)) was “inactive” in each case.

Regarding `CCCCC(CC)CN=C(N)NC(N)=NCCCCCCN=C(N)NC(N)=NCC(CC)CCCC` (configuration not stated), the Potency in test [1] was 0.617 µM (active); in test [2] it was 12.3 µM (active); in test [5], 18.3 µM (active); in test [3], 0.75 µM (active); in test [4], 0.841 µM (active).

For `Cc1ccccc1C(=O)Nc1ccc(C(=O)N2CCCC(N(C)C)c3ccccc32)cc1` (configuration not stated), the Potency result in test [1] and in test [2] was “inactive” throughout. In addition, the Potency in test [3] is 5.78 µM (active); in test [4], “inactive and 5.15 µM (active)”.

Regarding `CC(=O)Oc1ccc(C(=C2CCCCC2)c2ccc(OC(C)=O)cc2)cc1`, the Potency in test [1] is 15.5 µM (active); in test [2] it was 9.77 µM (active). The Potency entry in test [3] and in test [4] was “inactive” throughout.

Consider `Nc1ccc(C(=O)Nc2ccccc2N)cc1`, for which the Potency entry in test [1] and in test [2] was “inactive” in each case. The values for the Potency in test [3] and in test [4] were 9.44 µM (active) and 8.41 µM (active), respectively.

Consider `COC(=O)C1=C(C)NC(C)=C(C(=O)O[C@@H]2CCCN(Cc3ccccc3)C2)[C@@H]1c1cccc([N+](=O)[O-])c1`, for which the Potency in test [1] was 6.92 µM (active); in test [2], 0.195 µM (active); in test [3], 21.1 µM (active) and 25.8 µM (active); in test [4], 20.5 µM (active). In addition, in test [5], the Potency result was “inactive”.

Consider `Oc1c(I)cc(I)c2cccnc12`, for which the Potency result in test [1] and in test [2] was “inactive” each time. For the same compound, the Potency in test [3] is 2.99 µM (active); in test [4], 2.11 µM (active).

On to `Cc1ccnc(NS(=O)(=O)c2ccc(N)cc2)n1`, for which the Potency entry in test [1], in test [2], in test [3] and in test [4] was “inactive” throughout.

For `CN1C(CCl)Nc2cc(Cl)c(S(N)(=O)=O)cc2S1(=O)=O` (configuration not stated), the Potency result in test [1], in test [2], in test [3] and in test [4] was “inactive” throughout.

Take `COC(=O)CCc1ccc(OCC(O)CNC(C)C)cc1` (configuration not stated): the Potency result in test [1], in test [2], in test [3] and in test [4] was “inactive” throughout.

As for `CC(=O)N(O)CCCCCNC(=O)CCC(=O)N(O)CCCCCNC(=O)CCC(=O)N(O)CCCCCN`, the Potency result in test [1] and in test [2] was “inactive” each time. Also, the Potency in test [3] was 7.5 µM (active) and 5.25 µM (active); in test [4], 4.73 µM (active) and 4.68 µM (active).

On to `C[n+]1c2cc(N)ccc2cc2ccc(N)cc21` (tested in a mixture with another compound), for which the Potency in test [1] is 11 µM (active); in test [3] it was 1.5 µM (active); in test [4], 1.19 µM (active). Also, the Potency result in test [2], in test [6] and in test [7] was “inactive” each time.

Source of the values: PubChem BioAssay (NCATS).
